# Test results published in PubChem BioAssay AID1159580 (chemical genetic matrix, 2015).
# “And” between values parts separate entries of the source, which are not always exact repeats. Equal values may be shown once. Hit rate of the full screen: of about 5,500 compounds, about 2,000 (36%) were called active. Not shown: some 18% with an inconclusive outcome. The list shows a part of the results. Values without a mark were called inactive. No stated cut-off is given here; in the data, active means normalized growth mostly below about 0.91 (no sharp cut-off); inconclusive means no clear call, values can overlap the other calls; inactive means mostly above about 0.92.
# Assay: chemical genetic growth profiling, strain panel (AID 1159580);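 further: tested at 20 µM; growth read once vehicle control cultures reached saturation at 30 °C; 1 = growth at the plate median or of vehicle wells; lower values mean less growth of the strain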
# Settings: S. cerevisiae deletion strains, growth OD
compound,measurement,setting,value
COc1cc2ccc(=O)oc2c(O)c1O,normalized growth,"locus YBR021W, strain FUR4, active compounds read low",1.03
same,normalized growth,"locus YBR229C, strain ROT2, active compounds read low",0.957
same,normalized growth,"locus YCL029C, strain bik1, active compounds read low",1.01
same,normalized growth,"locus YDL035C, strain GPR1, active compounds read low",1.01
same,normalized growth,"locus YDL074C, strain BRE1, active compounds read low",1.05
same,normalized growth,"locus YDL101C, strain DUN1, active compounds read low",0.984
same,normalized growth,"locus YDL185W, strain tfp1, active compounds read low",0.983
same,normalized growth,"locus YDL192W, strain arf1, active compounds read low",1
same,normalized growth,"locus YDR101C, strain arx1, active compounds read low",1.01
same,normalized growth,"locus YDR162C, strain NBP2, active compounds read low",0.934
same,normalized growth,"locus YDR318W, strain mcm21, active compounds read low",0.992
same,normalized growth,"locus YDR388W, active compounds read low",1
same,normalized growth,"locus YDR502C, strain sam2, active compounds read low",0.986
same,normalized growth,"locus YEL061C, strain CIN8, active compounds read low",0.995
same,normalized growth,"locus YER110C, active compounds read low",0.995
same,normalized growth,"locus YER155C, strain BEM2, active compounds read low",1.03
same,normalized growth,"locus YER167W, strain BCK2, active compounds read low",1.01
same,normalized growth,"locus YGL078C, strain dbp3, active compounds read low",1.01
same,normalized growth,"locus YGL086W, strain mad1, active compounds read low",1.04
same,normalized growth,"locus YGL248W, strain PDE1, active compounds read low",0.979
same,normalized growth,"locus YGR078C, strain PAC10, active compounds read low",0.98
same,normalized growth,"locus YGR135W, strain pre9, active compounds read low",0.966
same,normalized growth,"locus YGR252W, strain gcn5, active compounds read low",0.959
same,normalized growth,"locus YHR030C, strain SLT2, active compounds read low",1.01 and 1.04
same,normalized growth,"locus YHR079C, strain IRE1 (second series), active compounds read low",0.996
same,normalized growth,"locus YHR079C, strain IRE1, active compounds read low",1.03
same,normalized growth,"locus YHR094C, strain hxt1, active compounds read low",0.987
same,normalized growth,"locus YHR129C, strain ARP1, active compounds read low",0.995
same,normalized growth,"locus YHR200W, strain rpn10, active compounds read low",0.988
same,normalized growth,"locus YIL066C, strain RNR3, active compounds read low",0.996
same,normalized growth,"locus YIL073C, strain SPO22, active compounds read low",0.997
same,normalized growth,"locus YIL125W, strain kgd1, active compounds read low",1
same,normalized growth,"locus YIR030C, strain dcg1, active compounds read low",1
same,normalized growth,"locus YJL095W, strain BCK1, active compounds read low",0.956 and 1.01
same,normalized growth,"locus YJL134W, strain LCB3, active compounds read low",1
same,normalized growth,"locus YJL168C, strain set2, active compounds read low",0.992
same,normalized growth,"locus YJL187C, strain SWE1 (second series), active compounds read low",0.991
same,normalized growth,"locus YJR043C, strain POL32, active compounds read low",1.01
same,normalized growth,"locus YJR066W, strain TOR1, active compounds read low",0.978
same,normalized growth,"locus YJR075W, strain HOC1, active compounds read low",1.01
same,normalized growth,"locus YKL009W, strain mrt4, active compounds read low",1.13 [resistant] (active)
same,normalized growth,"locus YKL068W, active compounds read low",0.982
same,normalized growth,"locus YKL085W, strain MDH1 (second series), active compounds read low",1
same,normalized growth,"locus YKL085W, strain MDH1, active compounds read low",1
same,normalized growth,"locus YKR001C, strain vps1, active compounds read low",1
same,normalized growth,"locus YLR039C, strain RIC1, active compounds read low",1
same,normalized growth,"locus YLR058C, strain SHM2, active compounds read low",1
same,normalized growth,"locus YLR102C, strain apc9, active compounds read low",1
same,normalized growth,"locus YLR113W, strain HOG1, active compounds read low",0.984
same,normalized growth,"locus YLR262C, strain YPT6, active compounds read low",0.955
same,normalized growth,"locus YLR268W, strain sec22, active compounds read low",1.03
same,normalized growth,"locus YLR330W, strain CHS5, active compounds read low",1
same,normalized growth,"locus YLR342W, strain FKS1 (second series), active compounds read low",1.06
same,normalized growth,"locus YLR371W, strain rom2, active compounds read low",0.981
same,normalized growth,"locus YLR418C, strain cdc73, active compounds read low",0.971
same,normalized growth,"locus YML016C, strain PPZ1, active compounds read low",0.996
same,normalized growth,"locus YML032C, strain rad52, active compounds read low",1.01
same,normalized growth,"locus YML124C, strain tub3, active compounds read low",0.997
same,normalized growth,"locus YMR078C, strain ctf18, active compounds read low",0.991
same,normalized growth,"locus YMR223W, strain ubp8, active compounds read low",1.01
same,normalized growth,"locus YMR307W, strain GAS1, active compounds read low",1.05
same,normalized growth,"locus YNL067W, strain RPL9B, active compounds read low",0.983
same,normalized growth,"locus YNL128W, strain TEP1, active compounds read low",0.96
same,normalized growth,"locus YNL183C, strain NPR1, active compounds read low",0.976
same,normalized growth,"locus YNL233W, strain BNI4, active compounds read low",1
same,normalized growth,"locus YNL250W, strain rad50, active compounds read low",1
same,normalized growth,"locus YNL271C, strain bni1, active compounds read low",1
same,normalized growth,"locus YNL298W, strain CLA4, active compounds read low",0.997
same,normalized growth,"locus YNL307C, strain MCK1, active compounds read low",1.01
same,normalized growth,"locus YNL322C, strain KRE1, active compounds read low",0.99
same,normalized growth,"locus YNR052C, strain pop2, active compounds read low",0.993
same,normalized growth,"locus YOL006C, strain TOP1, active compounds read low",1.11
same,normalized growth,"locus YOL012C, strain htz1",0.802
same,normalized growth,"locus YOL147C, strain pex11, active compounds read low",1.01
same,normalized growth,"locus YOR061W, strain CKA2, active compounds read low",0.988
same,normalized growth,"locus YOR069W, strain VPS5, active compounds read low",1.01
same,normalized growth,"locus YOR136W, strain idh2, active compounds read low",1.01
same,normalized growth,"locus YOR144C, strain elg1, active compounds read low",0.994
same,normalized growth,"locus YOR184W, strain ser1, active compounds read low",0.983
same,normalized growth,"locus YOR231W, strain MKK1, active compounds read low",1.01
same,normalized growth,"locus YOR316C, strain cot1, active compounds read low",0.997
same,normalized growth,"locus YPL256C, strain CLN2, active compounds read low",1.03
same,normalized growth,"locus YPR119W, strain clb2, active compounds read low",0.991
same,normalized growth,"locus YPR141C, strain kar3, active compounds read low",0.997
same,normalized growth,"locus YPR163C, strain tif3, active compounds read low",0.985
same,normalized growth,"locus YPR167C, strain met16, active compounds read low",0.994
same,normalized growth,"strain wtn01, active compounds read low",1.03
